# In all, about 360,000 compounds went through this assay and about 2,400 (0.67%) were called active. This excerpt belongs to a sample that is enriched for actives. Unmarked numbers belong to inactive results.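 How the source made its calls: active means activation above a run cutoff, the mean activation of all tested compounds plus 3 SD (cut at about 14% in these data); inactive means the rest.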
# Target: 5-hydroxytryptamine receptor 2A (Mus musculus) (UniProt P35363)
# Experiment: mouse Htr2a agonists via beta-arrestin recruitment, primary screen, cell-based, luminescence (AID 624169);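 further: 0% = plate median of compound wells and 100% = 30 µM serotonin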
# Settings: CHO-K1 mHTR2A beta-arrestin complementation, at 7.6 µM, active compounds read high, percent of 30 µM serotonin response
# Sequence of 5-hydroxytryptamine receptor 2A (Mus musculus) (P35363 whole entry, looked up): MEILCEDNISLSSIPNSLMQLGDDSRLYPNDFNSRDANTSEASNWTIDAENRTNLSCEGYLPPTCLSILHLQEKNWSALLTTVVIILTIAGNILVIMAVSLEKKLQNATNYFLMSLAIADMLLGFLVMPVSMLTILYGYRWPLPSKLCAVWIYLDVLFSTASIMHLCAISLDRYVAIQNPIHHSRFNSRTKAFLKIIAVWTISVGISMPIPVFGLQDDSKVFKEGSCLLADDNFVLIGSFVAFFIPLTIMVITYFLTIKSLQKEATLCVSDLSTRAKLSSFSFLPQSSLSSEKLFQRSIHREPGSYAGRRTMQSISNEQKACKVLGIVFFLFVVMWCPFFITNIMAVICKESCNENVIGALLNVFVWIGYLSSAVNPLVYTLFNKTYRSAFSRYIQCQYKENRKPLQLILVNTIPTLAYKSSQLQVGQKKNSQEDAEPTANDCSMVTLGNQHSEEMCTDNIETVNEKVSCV
row,SMILES,activation
1,COc1ccc(CN2CCN(C(=O)CCC(=O)Nc3nnc(C(C)C)s3)CC2)cc1F,10.4%
2,Cn1c(=NC(=O)c2ccco2)sc2cccc(F)c21,2.52%
3,CCOCCCN1C(=O)C2C(C(=O)Nc3ccc(OCC)cc3)C3C=CC2(O3)C1C(=O)NC1CCCCC1 (stereo unspecified),6.26%
4,CC(Nc1ccccc1)c1cccnc1 (stereo unspecified),18.4% (active)
5,Cc1cccc(NC(=O)CSc2nnc(NC(=O)CN3CCOCC3)s2)c1,4.08%
6,CN(c1ccc(O)cc1)c1nc(-c2cccnc2)cs1,-2.76%
7,CCc1ccc2nc(Nc3ncc(C(C)=O)c(C)n3)nc(C)c2c1,-1.39%
8,CCOC(=O)/C=c1\s/c(=C\c2ccccc2OC)c(=O)n1CC(=O)N1CCOCC1,15.6% (active)
9,Cc1ccc2nc(-c3ccncc3)cc(C(=O)Nc3ccncc3)c2c1,14.5% (active)
10,Cc1ccc(S(=O)(=O)NCc2ccc(C(=O)NC3CCC(C)CC3)cc2)cc1 (stereo unspecified),-3.68%
11,CCN(CC(=O)Nc1cccc(S(=O)(=O)N2CCCCC2)c1)Cc1ccccc1,-11.3%
12,COc1ccc2c(c1)C(=C(C#N)C#N)C(=O)N2CCc1ccccc1,-0.11%
13,Cn1c(=NC(=O)c2cnccn2)sc2ccccc21,-2.18%
14,COC(=O)CC(=O)N1CCN(c2ccc(Cl)c(Cl)c2)CC1,34.5% (active)
15,Cc1cc(C)n(-c2ccc(NC(=O)C3CCCCN3C(=O)c3cccs3)cc2)n1 (stereo unspecified),-0.84%
16,COC(=O)c1ccc2nc(-c3cccc(Br)c3)c(Cc3ccc(OC)cc3C)n2c1,-0.25%
17,COc1ccc2[nH]c(C)c(CCN(Cc3cccs3)C(=S)Nc3ccccc3OC)c2c1,10.5%
18,CCOC(=O)N1CCC(Nc2c(NCCCN3CCN(c4ccc(OC)cc4)CC3)c(=O)c2=O)CC1,4.04%
19,CCCCN1CC(N2CCN(Cc3cccc(C)c3)CC2)CS1(=O)=O (stereo unspecified),12.1%
20,COc1cccc(NC(=O)CSc2nnc(-c3cccnc3)o2)c1,14.9% (active)
21,N=C1c2ccccc2-c2ccccc21,3.53%
22,CCCCNC(=O)C[C@@H]1C[C@@]2(C(=O)OCC)CCC=C2N(Cc2ccco2)C1=O,-3.77%
23,C/C(=N\NC(=O)CSc1nc2ccccc2c(=O)n1-c1ccccc1C)c1cccs1,-1%

row,SMILES,activation
1,Cn1c2c(c(=O)n(C)c1=O)C1c3ccccc3OCC1C(C)(C)O2 (stereo unspecified),-0.33%
2,COc1ccc(N2CCN(S(=O)(=O)c3cc4c5c(c3)C(C)C(=O)N5CCC4)CC2)cc1 (stereo unspecified),4.42%
3,CCCCN(CC)C(=O)c1ccc2c(c1)OCO2,1.68%
4,O=C(Nc1nnc([C@H]2C[C@H](O)[C@@H](CO)O2)s1)c1cccc(Cl)c1,5.77%
5,O=C(Cc1ccccc1)n1nc(-c2ccccc2)nc1NCc1ccco1,17.4% (active)
6,Cc1ccccc1-n1nc(SCC(=O)O)sc1=S,-1.31%
7,CCCOc1ccc(Cc2c(O)nc(N)[nH]c2=O)cc1C,2.5%
8,CC1(Cc2cccc(C#N)c2)C(=O)Nc2ccc(-c3cccc(C(F)(F)F)c3)cc21 (stereo unspecified),16.7% (active)
9,CC(=O)c1c(C)n([O-])c2ccccc2[n+]1=O,4.16%
10,CC(C)c1nnc(NC(=O)CCC(=O)N2CCN(c3cccc(Cl)c3)CC2)s1,10.8%
11,Cn1cc(S(=O)(=O)N2CCC(Cc3ccccc3)CC2)c(=O)n(C)c1=O,-1.79%
12,COc1ccc(NS(=O)(=O)c2cc(NC(=O)CC(=O)c3ccc([N+](=O)[O-])cc3)ccc2C)cc1,-2.57%
13,O=C(COC(=O)c1cc(S(=O)(=O)N2CCOCC2)ccc1F)NC1CC1,20.8% (active)
14,O=S(=O)(c1ccc(OCC(O)CN2CCN(c3ccccc3Cl)CC2)cc1)N1CCOCC1 (stereo unspecified),22.4% (active)
15,CN(C(=O)c1ccc(NC(=O)Cc2cccc(NC(=O)C3CCN(C(=O)c4ccccc4)CC3)c2)cc1)C1CC1,-6.22%
16,CCCCn1c(N)c(N(CCC(C)C)C(=O)c2ccc([N+](=O)[O-])o2)c(=O)[nH]c1=O,5.32%
17,COc1ccc(C(=O)C[n+]2ccc(C)cc2)cc1,-0.16%
18,Cc1cc(C)cc(C(=O)N(CCc2ccccc2)C2=CC3CCC(C2)N3C)c1 (stereo unspecified),-10.4%
19,CCCOc1ccc(CNC(=O)C2CCN(c3nn4c(=O)cc(C)nc4s3)CC2)cc1,11%
20,CCOC(=O)c1cc(-c2sc(NC(=O)c3ccccc3)nc2C)n(CCO)n1,-1.86%
21,CCOc1ccc(CN(Cc2ccco2)C(c2cccs2)c2nnnn2C(C)(C)C)cc1 (stereo unspecified),6.56%
22,COc1ccc(OCCCC(=O)OC(C)C(=O)Nc2ccccc2[N+](=O)[O-])cc1 (stereo unspecified),9.6%
23,COc1cccc(OC)c1OCCN1CCN(C(=O)c2ccco2)CC1,14.4% (active)

row,SMILES,activation
1,NNc1cccc(C=Cc2ccccc2)cc1=O,15.7% (active)
2,Cn1c2c(c(=O)n(C)c1=O)C(c1ccc(O)cc1)Nc1ccccc1O2 (stereo unspecified),27% (active)
3,Cc1cc(C(=O)OCC(=O)N2c3ccccc3NC(=O)C2(C)C)c(C)n1-c1ccccc1,15.2% (active)
4,Cc1ccc(C)c(S(=O)(=O)N2CCN(c3ncnc4sccc34)CC2)c1,4.9%
5,COc1cc2ccc(C(C)=O)c(O)c2cc1OC,-4.06%
6,Cc1oc2cc(Br)c(O)c(Br)c2c1C(=O)c1ccccc1,16% (active)
7,Oc1ccccc1C1=NN(c2ccccc2)C(c2ccccc2)C1 (stereo unspecified),5.22%
8,Brc1cc(Br)c(Oc2cc(Br)c(Br)cc2Br)cc1Br,4.05%
9,O=C(c1ccncc1)N1CCN(S(=O)(=O)c2cc(C(F)(F)F)cc(C(F)(F)F)c2)CC1,-5.52%
10,OC(COc1ccc(F)cc1Cl)CN1CCc2ccccc2C1 (stereo unspecified),-18.7%
11,CC(C)(C)Oc1ccccc1Nc1nc(NCCO)nc(N2CCCC2)n1,23.9% (active)
12,C[C@H](CO)N1C[C@H](C)[C@@H](CN(C)S(=O)(=O)c2ccc(F)cc2)Oc2c(NC(=O)Nc3ccccc3)cccc2C1=O,1.16%
13,Cc1cc(OCCCC(=O)NCCN2C(=O)S/C(=C\c3cccnc3)C2=O)ccc1Cl,8.37%
14,Cc1cccc(CNC(=O)c2sc(=O)n(Cc3ccccc3C)c2C)c1,-9.77%
15,C#CCSc1nnc(-c2sc3ccccc3c2Cl)o1,3.02%
16,O=C(c1cc2ccccc2o1)N1CCN(Cc2ccccc2)CC1,-4.53%
17,COc1cc2sc(C)nc2cc1C,-1.33%
18,COC(=O)c1ccccc1OCC(=O)N1CCN(c2ccc(Cl)cc2)CC1,3.93%
19,CCn1c(SCC(=O)NCC2CCCO2)nc2ccccc21 (stereo unspecified),2.38%
20,Cc1ccc(/C=N/NC(=S)NC2CCCCC2)o1,4.42%
21,Cc1ccc(C)c(NC(=O)C(c2ccccc2)N2CCN(CC(=O)NC3CC3)CC2)c1 (stereo unspecified),1.96%
22,O=C(Nc1cc(=O)[nH]c2ncnn12)c1ccccc1Cl,16.4% (active)
23,COC(=O)c1ccc(CSc2nncn2N)cc1,-0.96%

row,SMILES,activation
1,Cc1ccc(S(=O)(=O)N2CCN(c3ncnc4ccccc34)CC2)cc1,16.6% (active)
2,CCCCN1C[C@H](c2ccc(Br)cc2)[C@@H](CC(=O)Nc2ccc(Br)cc2)C1=O,5.11%
3,S=C(Nc1ccc(Cl)cc1Cl)N1CCCC1,-3.15%
4,N#Cc1c(-c2ccc(F)cc2)cc(C2CC2)nc1SCC(=O)c1cccs1,4.09%
5,O=C(CSc1nnc(Nc2ccccc2F)s1)NC1CCCC1,-5.06%
6,Cc1ccc(NC(=O)CCOc2ccccc2)cc1S(=O)(=O)Nc1ccccc1Cl,15.2% (active)
7,CCCNS(=O)(=O)c1ccc(CCC(=O)N2CCCC2)cc1,0.26%
8,O=C(O)c1ccc(S(=O)(=O)N2CCC(Cc3ccccc3)CC2)cc1,22.2% (active)
9,COc1cc(OC)cc(C(=O)NNC(=O)CCOc2ccccc2OC)c1,-0.14%
10,CS(=O)(=O)c1ccc(Cl)c(NC(=O)COC(=O)c2cccc(S(=O)(=O)N3CCCC3)c2)c1,-2.1%
11,CNS(=O)(=O)c1cccc(C(=O)OCC(=O)N2c3ccccc3NC(=O)C2(C)C)c1,-2.19%
12,Cc1cc(O)c(C2(O)C(=O)Nc3ccccc32)cc1C (stereo unspecified),-4.53%
13,O=C(OCc1cn([C@H]2C[C@H](c3ccccc3)N(C(=O)c3cccs3)C[C@@H]2O)nn1)c1ccccc1,0.06%
14,CCNC(=S)N(CCc1c(C)[nH]c2ccc(C)cc12)Cc1ccco1,-4.57%
15,c1ccc(-c2nnc3n2NC(c2ccc4c(c2)OCO4)S3)cc1 (stereo unspecified),-0.81%
16,Cc1cccc(C(=O)N[C@H](C(=O)NCc2cccs2)C(C)C)c1,5.5%
17,COc1ccc(C(=O)c2c(C)oc3cc([N+](=O)[O-])c(O)c([N+](=O)[O-])c23)cc1,-5.67%
18,C=C(C)C(=O)Nc1cccc(C2=NOC3(C2)C[C@H](C(N)=O)N(C(=O)C(c2ccccc2)c2ccccc2)C3)c1 (stereo partly specified),5.68%
19,COc1cccc(C2c3[nH]c4ccccc4c3CCN2Cc2cccc(C)n2)c1 (stereo unspecified),-2.83%
20,CCOC(=O)[C@]12CCCC=C1N(Cc1ccc3c(c1)OCO3)C(=O)[C@H](CC(=O)N1CCN(C(=O)c3ccco3)CC1)C2,1.52%
21,O=C(O)C1CC=CCC1C(=O)NCCc1ccccc1 (stereo unspecified),7.31%
22,Cc1c(C(C)(C)O)[nH]c2ccc(C#N)cc12,3.5%
